Holding throughout (settings): 25 µM; exposure: 24-48 hpf
Assay [1] has as its system Danio rerio Tg(wt1b:EGFP) embryo, pronephros. The assay can be described thus: glomerular separation, fold change vs DMSO control; higher = glomeruli further apart (abnormal). The method in brief:
(§1)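 Features are reported as fold changes against the mean of same-day DMSO-treated embryos. Before that, values more than 2 SD away from the feature mean were excluded. The embryos, dechorionated Tg(wt1b:EGFP) zebrafish, had been exposed from 24 to 48 hpf at 28.5°C to 25 μM compound in 0.5% DMSO in HEPES-buffered E3 with 0.003% PTU, and distances and angles came from 16 manually set points on maximum projections of dorsal pronephros images in Fiji.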

Assay [2] shares this test system. In words: glomerular width (mean of left and right), fold change vs DMSO control; higher = wider glomerulus. The essentials: as §1
For assay [3] the test system is unchanged. The assay can be described thus: fraction of imaged embryos annotated as normal kidney; higher = less nephrotoxic; extreme values may be limits of the assay. The essentials:
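From 24 to 48 hpf at 28.5°C, dechorionated Tg(wt1b:EGFP) zebrafish embryos in 12-well plates were kept in 5 mM HEPES-buffered E3 with 0.003% PTU, 0.5% DMSO and 25 μM compound. Pronephroi were imaged by widefield fluorescence at 470 nm and judged by eye from maximum projections. Reported is the proportion of embryos per treatment in the normal-kidney category.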

The test system is the same in assay [4]. In words: pronephric angle neck segment to proximal convoluted tubule (mean of left and right), fold change vs DMSO control; higher = larger pronephric angle. The essentials:
as §1

Experimental findings from the supplement of paper PMC7366291 are described below.

SMILES strings stand for the structures. Structures can show the parent of a compound that is named as a salt. ± gives the standard deviation or the standard deviation of the averaged measurements.

Compound `Cn1cnc2c1c(=O)[nH]c(=O)n2C` [Theobromine] displayed a glomerular separation in assay [1] of 0.91 ± 0.41. The compound further displayed a glomerular width in assay [2] of 0.947 ± 0.022. Further, the “fraction of imaged embryos annotated as normal kidney” value (“fraction of imaged embryos annotated” for short) in assay [3] came to 0.667. In addition, the “pronephric angle neck segment” value in assay [4] worked out at 1.0118 ± 0.00063.
The compound `Clc1ccc(CCC(Cn2ccnc2)Sc2c(Cl)cccc2Cl)cc1` (configuration not stated) [Butoconazole nitrate] showed a glomerular separation in assay [1] of 2.43 ± 1.2. Also, in assay [2], the glomerular width was found to be 0.767 ± 0.047. For the same compound, the “fraction of imaged embryos annotated” value in assay [3] amounted to 0. Moreover, the “pronephric angle neck segment” value in assay [4] amounted to 1.25 ± 0.056.
`Clc1ccc(COC(Cn2ccnc2)c2ccc(Cl)cc2Cl)cc1` (configuration not stated) [Econazole nitrate] came in with a glomerular separation in assay [1] of 2.58 ± 1.3. Moreover, the glomerular width in assay [2] is 0.9791 ± 0.0056. Also, the “fraction of imaged embryos annotated” value in assay [3] stood at 0.417. Moreover, in assay [4], the “pronephric angle neck segment” value was found to be 1.2 ± 0.0047.
In assay [1], `O=C(N[C@H](CO)[C@H](O)c1ccc([N+](=O)[O-])cc1)C(Cl)Cl` [Chloramphenicol] returned a glomerular separation of 1.33 ± 0.57. Besides, the glomerular width in assay [2] is 0.954 ± 0.035. For the same compound, the “fraction of imaged embryos annotated” value in assay [3] is 1. Also, in assay [4], the “pronephric angle neck segment” value was 0.935 ± 0.052.
Take `CCc1ccc(CCOc2ccc(CC3SC(=O)NC3=O)cc2)nc1` (configuration not stated) [Pioglitazone]: the glomerular separation in assay [1] turned out to be 1.48 ± 0.83. This compound returned a glomerular width in assay [2] of 1.03 ± 0.0063. Also, the “fraction of imaged embryos annotated” value in assay [3] was found to be 0.75. In addition, in assay [4], the “pronephric angle neck segment” value was determined as 1.03 ± 0.018.
Compound `Nc1cc(-c2ccncc2)c[nH]c1=O` [Amrinone] displayed a glomerular separation in assay [1] of 0.609 ± 0.23. In assay [2], the glomerular width turned out to be 1.01 ± 0.036. Also, the “fraction of imaged embryos annotated” value in assay [3] came to 0.917. Further, the “pronephric angle neck segment” value in assay [4] worked out at 0.969 ± 0.014.
With `Cc1onc(-c2ccccc2)c1-c1ccc(S(N)(=O)=O)cc1` [Valdecoxib], in assay [1], the glomerular separation was determined as 0.816 ± 0.3. The glomerular width in assay [2] stood at 1.13 ± 0.019. Besides, in assay [3], the “fraction of imaged embryos annotated” value stood at 0.917. Also, the “pronephric angle neck segment” value in assay [4] is 0.9437 ± 0.0089.
With `Cc1oncc1C(=O)Nc1ccc(C(F)(F)F)cc1` [Leflunomide], the glomerular separation in assay [1] amounted to 2.27 ± 1. In addition, in assay [2], the glomerular width was found to be 1.19 ± 0.15. Besides, the “fraction of imaged embryos annotated” value in assay [3] came to 0.167. The “pronephric angle neck segment” value in assay [4] was 1.23 ± 0.054.
Taken in the same sequence, the figures for `CC1(C)S[C@@H]2[C@H](NC(=O)Cc3ccccc3)C(=O)N2[C@H]1C(=O)O` [Benzathine benzylpenicillin] were 0.907 ± 0.35, 1.06 ± 0.074, 1 and 0.951 ± 0.019.
In assay [1], `Cc1cc(CC(=O)O)n(C)c1C(=O)c1ccc(Cl)cc1` [Zomepirac sodium salt] had a glomerular separation of 0.83 ± 0.4. For the same compound, the glomerular width in assay [2] turned out to be 0.811 ± 0.033. For the same compound, in assay [3], the “fraction of imaged embryos annotated” value was 0.273. For the same compound, the “pronephric angle neck segment” value in assay [4] is 1.23 ± 0.062.
In the case of `C=C(NC(=O)C(=C)NC(=O)c1csc(C2=N[C@@H]3c4csc(n4)[C@H]4NC(=O)c5csc(n5)[C@H]([C@](C)(O)[C@@H](C)O)NC(=O)[C@H]5CSC(=N5)/C(=C/C)NC(=O)[C@H]([C@@H](C)O)NC(=O)c5csc(n5)[C@]3(CC2)NC(=O)[C@H](C)NC(=O)C(=C)NC(=O)[C@H](C)NC(=O)[C@H]([C@@H](C)CC)N[C@@H]2C=Cc3c([C@H](C)O)cc(nc3[C@H]2O)C(=O)O[C@@H]4C)n1)C(N)=O` [Thiostrepton], the glomerular separation in assay [1] was 1.02 ± 0.32. In assay [2], this compound had a glomerular width of 1.02 ± 0.056. Also, the “fraction of imaged embryos annotated” value in assay [3] worked out at 0.917. In assay [4], the “pronephric angle neck segment” value stood at 1.01 ± 0.12.
As to `CC#C[C@]1(O)CC[C@H]2[C@@H]3CCC4=CC(=O)CCC4=C3[C@@H](c3ccc(N(C)C)cc3)C[C@@]21C` [Mifepristone], the glomerular separation in assay [1] was determined as 0.949 ± 0.33. Moreover, the glomerular width in assay [2] was determined as 1.15 ± 0.027. The “fraction of imaged embryos annotated” value in assay [3] is 0.75. Besides, the “pronephric angle neck segment” value in assay [4] worked out at 1.0508 ± 0.001.
In assay [1], `C#CCN[C@@H]1CCc2ccccc21` [Rasagiline] gave a glomerular separation of 1.13 ± 0.38. Moreover, the glomerular width in assay [2] stood at 0.994 ± 0.012. The “fraction of imaged embryos annotated” value in assay [3] came out at 0.667. For the same compound, in assay [4], the “pronephric angle neck segment” value came out at 0.972 ± 0.021.
For `CN1CCN(C(c2ccccc2)c2ccc(Cl)cc2)CC1` (configuration not stated) [Chlorcyclizine hydrochloride] the same measures were 1.13 ± 0.62, 0.995 ± 0.017, 0.917 and 0.966 ± 0.022.
As for `CC[C@H]1OC(=O)[C@H](C)[C@@H](O[C@H]2C[C@@](C)(OC)[C@@H](O)[C@H](C)O2)[C@H](C)[C@@H](O[C@@H]2O[C@H](C)C[C@H](N(C)C)[C@H]2O)[C@](C)(OC)C[C@@H](C)C(=O)[C@H](C)[C@@H](O)[C@]1(C)O` [Clarithromycin], in assay [1], the glomerular separation is 0.802 ± 0.28. The glomerular width in assay [2] stood at 0.909 ± 0.043. Also, in assay [3], the “fraction of imaged embryos annotated” value came to 1. Moreover, the “pronephric angle neck segment” value in assay [4] came to 1.06 ± 0.039.
`C[C@H](N)[C@H](O)c1cccc(O)c1` [Metaraminol bitartrate] displayed a glomerular separation in assay [1] of 0.797 ± 0.44. Besides, the glomerular width in assay [2] was 0.961 ± 0.083. In addition, in assay [3], the “fraction of imaged embryos annotated” value is 0.667. Moreover, the “pronephric angle neck segment” value in assay [4] stood at 0.771 ± 0.017.
On to `CNCCCC1c2ccccc2C=Cc2ccccc21` [Protriptyline hydrochloride], for which the glomerular separation in assay [1] came to 0.765 ± 0.31. The same compound came in with a glomerular width in assay [2] of 1.07 ± 0.027. Moreover, the “fraction of imaged embryos annotated” value in assay [3] stood at 0.75. Further, the “pronephric angle neck segment” value in assay [4] turned out to be 0.973 ± 0.027.
As for `CCCNCC(O)COc1ccccc1C(=O)CCc1ccccc1` (configuration not stated) [Propafenone hydrochloride], the glomerular separation in assay [1] was 1.06 ± 0.39. The glomerular width in assay [2] is 1.05 ± 0.0038. Also, the “fraction of imaged embryos annotated” value in assay [3] is 0.818. For the same compound, the “pronephric angle neck segment” value in assay [4] was 1.13 ± 0.035.
